Hits are enriched below; roughly 2.4% of the tested compounds scored in any of these assays.
Cruzain inh Det = blocks cruzain activity in presence of Triton detergent. P25779. purified cruzain, Z-FR-AMC fluorescence, 0.01% Triton. Potency, µM, inactives show max response, negative = inhibition, usual class: inhibitors. 0.43% of 200,000 active;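 note: plate controls were neutral wells for no effect and buffer without enzyme for full effect; nearly all actives have a fitted effect of over 40% in size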
Target sequence (P25779 123-467 limits assumed): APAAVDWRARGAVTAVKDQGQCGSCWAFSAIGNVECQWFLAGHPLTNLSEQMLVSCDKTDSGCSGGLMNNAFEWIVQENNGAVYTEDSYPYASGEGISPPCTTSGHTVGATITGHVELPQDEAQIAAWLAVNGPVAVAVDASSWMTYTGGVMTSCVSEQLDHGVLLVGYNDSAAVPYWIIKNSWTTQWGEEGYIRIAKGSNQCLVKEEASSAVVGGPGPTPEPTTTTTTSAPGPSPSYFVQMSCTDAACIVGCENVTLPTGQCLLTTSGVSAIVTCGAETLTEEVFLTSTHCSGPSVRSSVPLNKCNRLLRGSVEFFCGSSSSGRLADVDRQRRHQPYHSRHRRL
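15 min RT preincubation of 1.5 nM cruzain with compound, then 2 uM Z-FR-AMC added; kinetic AMC fluorescence, 60 s delta. Triton X-100 0.01%, pH 5.5.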
Cruzain inh noDet = cruzain (T. cruzi) inhibition without detergent; purified cruzain, Z-FR-AMC fluorescence, no detergent; 2.3% of 200,000 active; Potency, µM, without a hit: max response, negative = inhibition, hits mostly inhibitors;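 note: plate controls were enzyme without inhibitor for no effect and buffer without enzyme for full effect; nearly all actives have a fitted effect of over 40% in size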
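Purified cruzain at 1.5 nM, pre-incubated 15 min with compound at room temperature in 100 mM sodium acetate pH 5.5, 5 mM DTT, 0.00005% Triton X-100. Reaction started with 2 uM Z-FR-AMC; AMC fluorescence increase over 60 s gives rate.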
Starred values were filed as active, the others as inactive; u = inconclusive; ! = a repeat was not active. Calls come from the whole dose curve; as a rule, active = well fitted curve in the direction sought with a large enough effect; inconclusive = small, poorly fitted or top-dose-only effect, or another doubt; inactive = no such curve, though single readings can be large; an effect the other way counts as inactive or inconclusive. Potency is the fitted concentration of half-maximal effect.

SMILES	Cruzain inh Det	Cruzain inh noDet
COc1cccc2c1cc1c(=O)n(CC(=O)NCc3ccco3)nc(C)n12	-1.7%	-2.1%
O=C(NNC(=O)c1sc2cccc(Cl)c2c1Cl)Nc1ccccc1	2.1%	10µM*
Cc1ccc(C)c2nc3sc(C(=O)N4CCCc5ccccc54)c(N)c3cc12	4.6%	3.4%
CCOC(=O)CC(NC(=O)CCc1c(C)nc2c(c1C)c(=O)n(C)c(=O)n2C)c1ccc(OCC)c(OC)c1 (stereo not drawn)	1.8%	4.8%
Cc1ccccc1-c1cc(-c2ccccc2O)n[nH]1	-10.0%	-14.1%
CCc1ccc(NC(=O)Cn2cc(S(=O)(=O)c3ccc(F)cc3)c(=O)c3cc(OC)ccc32)cc1	-1.3%	-2.9%
Cc1ccc(C(=O)c2oc3ccccc3c2NC(=O)c2cc(-c3ccccc3O)n[nH]2)cc1	-0.3%	u
O=S(=O)(c1cccc(Cl)c1)n1c(/C=C/c2ccccc2Cl)nc2ccccc21	-9.7%	7.94µM*
COc1ccc(-c2csc(N3CCC(c4ccccc4)C3)n2)cc1 (stereo not drawn)	1.9%	-6.1%
Cc1nn(C)cc1C1C(C#N)=C(N)N(c2cccnc2)C2=C1C(=O)CCC2 (stereo not drawn)	-3.0%	-16.5%
CCOC(=O)c1c(Nc2ccc(Cl)cc2)sc(/C=C2\C=Nc3ccccc32)c1O	-3.4%	7.94µM*
CC(=O)c1cccc(NC(=O)c2nc3ccccc3n(C)c2=O)c1	-5.0%	-3.1%
CCOC(=O)C1CCCN(C(=O)c2ccc(NC(=O)c3nsc4ccccc34)cc2)C1 (stereo not drawn)	-3.1%	6.7%
CC(=O)N1CCc2cc(Br)cc(S(=O)(=O)N3CCC(C(=O)Nc4ccc(C(C)C)cc4)CC3)c21	-6.3%	u
COC(=O)c1cc2oc3ccccc3c2n1Cc1nc(-c2ccccc2Cl)oc1C	0.4%	-13.4%
O=c1cc(CN2CCN(Cc3ccccc3)CC2)c2cc(Cl)ccc2o1	-3.7%	-7.8%
Cc1ccc(OCC(=O)Nc2nnc(SCc3cc(=O)n4cccc(C)c4n3)s2)cc1	2.1%	-10.0%
O=C(Nc1ccc(Cl)c(C(F)(F)F)c1)c1ccc2c(c1)CCN2S(=O)(=O)c1ccccc1	-0.2%	25.1µM*
Cc1cc(C)cc(NC(=O)Cn2c3ncccc3c(=O)n2-c2ccc(C)c(C)c2)c1	1.6%	1.9%
O=C(Nc1ccc2oc(-c3ccncc3)nc2c1)c1c(F)c(F)c(F)c(F)c1F	3.5%	10µM*
Nc1nc2ccccc2nc1N	-18.8%	20µM*
CN(C)c1cc(-c2cccc(NS(C)(=O)=O)c2)ncn1	12.6µM*	15.8µM*
O=C(CSc1nc2c([nH]c3ccccc32)c(=O)n1-c1ccccc1)Nc1ccc2c(c1)OCO2	-2.2%	u
Cc1[nH]c2c(ccc3ccccc32)c1C1C(CCN)C1(C)C (stereo not drawn)	-2.2%	10µM*
COc1ccc2c(c1)C(=O)[C@@H](OC(=O)NCCOc1ccccc1)[C@H](c1ccc(OC)c(Br)c1)O2	0.6%	-4.6%
SMILES	Cruzain inh Det	Cruzain inh noDet
O=C(Nc1nc2cc(Cl)ccc2s1)C1CCCN(S(=O)(=O)c2cccc3cccnc23)C1 (stereo not drawn)	-8.2%	25.1µM*
O=S(=O)(c1ccc2[nH]c3c(c2c1)CCCCC3)N1CCN(c2ccccc2)CC1	-3.5%	25.1µM*
COc1cc(C(=O)NCC(c2cccs2)S(=O)(=O)c2ccc(F)cc2)cc(OC)c1OC (stereo not drawn)	-1.5%	u
COc1ccc(CNC(=O)c2cc3c(=O)[nH]c4ccccc4c3n2C)c(OC)c1	-1.8%	u
CCCS(=O)(=O)NCCc1csc2nc(-c3ccc(OC)cc3)nn12	-2.4%	-6.5%
C#CCOC(=O)/C(=C/C=C/c1ccccc1)NC(=O)c1ccccc1	7.08µM*	12.6µM*
COc1ccc2oc(=O)c(-c3csc(Nc4cccc(O)c4)n3)cc2c1	-11.6%	25.1µM*
Clc1cccc(/C=N/Nc2nc(Cl)nc3ccccc23)c1	-10.3%	u
CCOC(=O)c1c(NC(=O)Cn2cnc3sc(C)c(-c4ccccc4)c3c2=O)sc(C)c1C	-7.4%	12.6µM*
CCCCCCc1cc2cc(S(=O)(=O)c3ccc(F)cc3)c(=O)oc2cc1O	-6.5%	25.1µM*
O=C(Nc1ccccc1C(=O)OCC(=O)N1CCc2ccccc2C1)c1ccco1	-5.4%	12.6µM*
CCc1ccc(-n2nc(CO)c(C(=O)NCCCCc3ccccc3)n2)cc1	-1.7%	-8.6%
CC1=Nc2cc(C(=O)NC3CCCCC3)ccc2Sc2ccc(Cl)cc21	-5.0%	25.1µM*
COc1ccc(Oc2ncc3nc(-c4cccs4)c(=O)n(Cc4cccc(OC)c4)c3n2)cc1	2.4%	12.6µM*
N#Cc1ccc(CN2CCC3(CC2)CCN(S(=O)(=O)c2ccccc2)CC3)cc1	0.2%	27.4%
COCCCN1C(=O)c2ccccc2CC1(C)C(=O)NC1CCCCC1 (stereo not drawn)	1.2%	-0.8%
O=C(Nc1ccc(Cl)cc1)C1CCN(c2nc3ccccc3n3cccc23)CC1	-10.2%	23.3%
O=c1oc(-c2cccs2)nc2sc3c(c12)CCC3	0.9%	12.6µM*
Cn1c(/C(C#N)=C/c2ccccc2Br)nc2ccccc21	0.1%	-13.9%
CCn1nnc2cc(C(=O)Nc3cccc(Cl)c3)ccc21	1.0%	-9.9%
O=C(O)c1cc2cc(Cl)cc(Cl)c2oc1=O	-3.4%	u
COc1ccc(NC(=O)Cn2c(=O)n(-c3ccccc3)c(=O)c3c4c(sc32)CCCC4)cc1	-1.3%	3.3%
COc1ccc(N2CCN(CCCNC(=O)c3cnn(-c4ccc(C)cc4)c3-n3cccc3)CC2)cc1	-3.8%	-11.2%
COc1ccc2nc(/C=N/NC(=O)[C@H](C)NC(=O)OC(C)(C)C)ccc2c1	-24.1%	31.6µM*
CCCCSc1nnc(-c2ccc(C)cc2)c2ccccc12	-3.0%	14.3%
SMILES	Cruzain inh Det	Cruzain inh noDet
Cc1cccc(NC(=O)Nc2nnc(N(C)C3CCCCC3)s2)c1C	-10.8%	u
COc1cccc(-n2c(SCC(=O)Nc3ccc4c(c3)OCO4)nc3c([nH]c4ccccc43)c2=O)c1	-4.2%	15.8µM*
COc1cc(OC)c(NS(=O)(=O)c2cc(-c3cnc(C)o3)ccc2OC)cc1Cl	-7.2%	u
O=C(Cn1ncc2c3ccccc3n(Cc3cccc(Cl)c3)c2c1=O)N1CCCCCC1	-9.6%	-0.8%
CC1=Nc2cc(C(=O)NC3CCCC3)ccc2Sc2ccc(Br)cc21	-3.3%	u
COc1ccc(NC(=O)c2cnc(SCC(=O)Nc3nc4ccc(C)cc4s3)n(C)c2=O)cc1	-0.1%	9.5%
Cc1ccc(Cc2cnc(NC(=O)/C(C#N)=C/c3ccc(-c4ccc([N+](=O)[O-])cc4)o3)s2)cc1	1.3%	2.51µM*
COc1ccc(Nc2nc(-c3cc4cccc(OC)c4oc3=O)cs2)cc1	0.3%	u
O=C(O)CNC(=O)/C(=C/c1ccco1)NC(=O)/C=C/c1ccccc1	-6.3%	2.2%
Cc1cccc(CNC(=O)CCCn2c(=O)c3cccn3c3ccc(F)cc32)c1	-1.4%	-2.1%
CCc1ccc(NC(=O)C2CCCN(S(=O)(=O)c3c(C)noc3/C=C/N(C)C)C2)cc1 (stereo not drawn)	-10.4%	-2.1%
Cc1ccc(Nc2nc(-c3sc(NC(=O)c4ccc([N+](=O)[O-])cc4)nc3C)cs2)cc1	-0.2%	7.94µM*
CCCCC/C=C\C/C=C\C/C=C\CCCCC(=O)NCCCC(=O)O	-3.5%	5.9%
O=C(Nc1cccc(Cl)c1)c1c(O)c2c(n(Cc3ccccc3)c1=O)CCCC2	-0.5%	15.8µM*
COCCNC(=O)Nc1cc(C(=O)NCc2ccc(C(C)C)cc2)ccc1N1CCCC1	-6.9%	u
COc1ccccc1CNC(=O)c1ccc2c(c1)sc1nc(-c3ccc(F)cc3)cn12	-1.3%	15.3%
CN(C)S(=O)(=O)c1cccc(NC(=S)N/N=C/C(c2ccccc2)c2ccccc2)c1	-4.8%	31.6µM*
COc1ccc(-c2cc(C)nc(SCc3cccc(C(=O)O)c3)n2)cc1	-11.5%	26.5%
Cc1ccc(C(=O)Nc2ccc3oc(-c4ccc(C(C)(C)C)cc4)nc3c2)cc1	-0.4%	-7.7%

Compound activity as filed in PubChem.
